PubChem BioAssay (NCI)
This is part of a sample that, as a whole, favours compounds with a hit. Of some 83,000 tested, about 20% had one in any assay.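 Results are percent growth after 48 hours of single-concentration exposure. 100 means growth as in untreated cells, lower positive values show inhibition; negative values down to -100 show cell death.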 Unmarked numbers belong to inactive results. Calls of active or inactive are those of the source. Rule for the calls: active = growth percent below 10; inactive = the rest.

Test system: MDA-MB-468 breast
Experiment: NCI-60 one-dose screen, 48 h (100 = growth as untreated, 0 = no growth, -100 = all killed)
Details: 10 µM unless noted

Structure (SMILES)	growth
Nc1nc(N)c2c(n1)NC(c1ccc(F)cc1)CC(c1ccc(Nc3nc(NCCO)nc(Nc4ccc(Cl)cc4)n3)cc1)=N2 (stereo not drawn)	-68.5% (active)
COc1cc(C)c(Cc2cnc(N)nc2N)cc1OC	116%
COc1cc2c(cc1OC)C(=O)C(CC1CCN(C(=O)Nc3ccc(C)cc3)CC1)C2 (stereo not drawn)	93.1%
OCCN1CCCN(CCCN2c3ccccc3Sc3ccc(C(F)(F)F)cc32)CC1	39.6%
C=C1C(=O)O[C@H]2[C@H]1CC/C(Cn1cc(-c3cccc(Cl)c3)nn1)=C\CC[C@@]1(C)O[C@@H]21	-66.1% (active)
O=C(Nc1ccc(Cl)c(Cl)c1)Nc1ccc(Cl)c([N+](=O)[O-])c1	-19% (active)
C=CC(=O)N[C@H](Cc1ccc(-c2cc(Cl)cc(Cl)c2)cc1)[C@H](O)[C@@H](O)C(=O)O	85.5%
CC1(C)OCC(COC(c2ccccc2)(c2ccccc2)c2ccccc2)O1 (stereo not drawn)	109%
CCC(=O)Oc1ccc(/C(=C(\C)c2ccccc2)c2ccc(OCCN(CC)CC)cc2)cc1	82.4%
COc1ccc(C2C=C(c3ccc(Cl)cc3)N=C3SC=CN32)cc1 (stereo not drawn)	120%
C=CN(C(=O)N1CCN(c2cc3c(cc2F)c(=O)c(C(=O)O)cn3C2CC2)CC1)c1nc(-c2ccc(C)cc2)cs1	44.4%
CC1(C)CC[C@]2(C(=O)O)CC[C@]3(C)C(=CCC4[C@@]5(C)C[C@@H](O)[C@@H]6OC(c7cccc([N+](=O)[O-])c7)OC[C@@]6(C)C5CC[C@]43C)C2C1 (stereo partly drawn)	76%
NC(N)=Nc1ccc(Oc2cccc(NC(N)=Nc3ccc(I)cc3F)c2)cn1	-8.03% (active)
CCCCCCC12CCC(=O)N1CCc1cncn12 (stereo not drawn)	85%
O=c1[nH]c2ccccc2cc1CSc1ccccc1Nc1nccc(-c2ccc(C(F)(F)F)cc2)n1	47.6%
CCOC(=O)c1c(C)nc2c(c1N)/C(=C/c1cc(OC)c(OC)c(OC)c1)C(=O)N2c1ccc(OC)cc1	56%
CCCC(=O)Nc1ccccc1C(=O)O	106%
O=C(/C=C/c1ccccc1)c1ccc(O)c(CN2CCN(c3cc4c(cc3F)c(=O)c(C(=O)O)cn4C3CC3)CC2)c1	3.64% (active)
c1ccc(-c2c(-c3ccccc3)[n+](Cc3ccc4ccccc4c3)cn2Cc2ccc3ccccc3c2)cc1	-85% (active)
COc1cc(C2CC(c3ccc4c(c3)OCO4)=NN2C(C)=O)cc(OC)c1OC (stereo not drawn)	-26.8% (active)
COc1cc(-c2nc(-c3nnc(-c4cccnc4)o3)c3ccccn23)cc(OC)c1OC	104%
CCCCN(CCCC)c1ccc(C(=N)c2ccc(N(CCCC)CCCC)cc2)cc1	-92.9% (active)
CCn1c(C)nc2cc(C(N)=O)ccc21	102%
